# According to PubChem BioAssay AID463173 (ICCB-Longwood Screening Facility, Harvard Medical School, 2010):
# The campaign covered roughly 52,000 compounds. About 4,300 (8.3%) were called active. The full list was thinned out, with actives kept by preference. Unmarked numbers belong to inactive results. Rule as the data show it: active = survival mostly below about 52% (no sharp cut-off); inactive = mostly above about 56%.
# System: DeltatarO mutant
# Experiment: growth inhibition of S. aureus wild type versus tarO mutant, primary screen, teichoic acid synthesis inhibitors, RN4220, OD600 (AID 463173)
# Settings: OD600, 18 h, hits give low values, screened at 18.75 µg/mL (by protocol)
row,Structure (SMILES),survival
1,COc1cccc(-c2cc(C(F)(F)F)nc(-n3nc(C)c(Br)c3C)n2)c1,41% (active)
2,COCCCNC(=O)CCCn1c(=O)c2ccccc2n(CC(=O)Nc2ccc(C)cc2Cl)c1=O,96%
3,Cc1ccc(-n2ncc3c(NCc4ccccc4)ncnc32)cc1C,70%
4,COc1ccc(OC)c2sc(N3CCN(C(=O)C4COc5ccccc5O4)CC3)nc12 (stereo not drawn),88%
5,COc1ccccc1CN(Cc1ccco1)c1cnc(S(C)(=O)=O)nc1C(=O)Nc1cc(C)ccc1C,58%
6,CCCOc1ccc(C2C(=O)N(C3CCC(C)CC3)CC(=O)N2CCC2=CCCCC2)cc1OC (stereo not drawn),80%
7,CCSc1nc2ccccc2c(OCc2ccc(Cl)cc2)c1C(=O)OC,98%
8,COC(=O)c1cc2c(ccn2-c2ccc(F)cc2)n1CC(=O)N1CCCCC1,97%
9,CCc1cccc(CC)c1NC1=NS(=O)(=O)c2ccccc21,70%
10,CCc1nn2c(=O)c(S(=O)(=O)Nc3cccc(F)c3)c(C)nc2s1,70%
11,Cc1cccc(C(=O)Nc2ccc(OCc3cc(=O)n4ccc(C)cc4n3)cc2)c1,81%
12,CCOc1ccc(NS(=O)(=O)c2ccc3nc(-c4ccccc4)[nH]c3c2)cc1,64%
13,CC1CCN(c2nc(-c3ccc(C(C)(C)C)cc3)nc3ccccc23)CC1,6% (active)
14,CCC(Cc1ccccc1)NC(=O)CN1C(=O)COc2ccc(S(=O)(=O)N3CCCCCC3)cc21 (stereo not drawn),113%
15,COc1ccc(CNC(=O)CCC2N=C3c4ccccc4N=C(SCc4ccc(F)cc4)N3C2=O)cc1 (stereo not drawn),83%
16,Cc1ccc2nc(-c3cccc(Cl)c3)c(Nc3ccc4c(c3)OCO4)n2c1,75%
17,COc1ccc(N(C(=O)c2ccc(OC)c(OC)c2)S(=O)(=O)c2ccc(Cl)cc2)cc1,80%
18,Cc1ccc2cccc(NC(=O)COc3ccccc3[N+](=O)[O-])c2n1,75%
19,CCN1c2ccccc2-c2nc(SCC(=O)NCc3ccccc3)ncc2S1(=O)=O,93%
20,O=c1oc2ccccc2cc1-c1cn2cc(Cc3ccc(F)cc3)sc2n1,128%
21,COc1ccc(-c2nc3n(n2)C(c2ccccc2F)C(C(=O)Nc2cccnc2)=C(C)N3)cc1OC (stereo not drawn),81%
22,Oc1c(C(c2ccccc2)N2CCOCC2)sc2nc(-c3ccco3)nn12 (stereo not drawn),69%
23,Cc1oc(-c2cccc(Cl)c2)nc1CN1CCC(C(=O)NCCc2ccc(Cl)cc2)CC1,87%
24,CCN(Cc1ccccc1)C(=O)Cn1c(=O)n(-c2cccc(C)c2)c(=O)c2c1c1cc(OC)ccc1n2C,59%

row,Structure (SMILES),survival
1,COc1cc(OC)c(N(C)C(=O)c2cc3c(s2)-c2ccccc2OC3)cc1Cl,60%
2,COc1cccc(CNC(=O)COc2cc(=O)n(C)c3ccccc23)c1,72%
3,COc1cccc(C(=O)Nc2ccc3nc(SCC(=O)N4CCc5ccccc54)sc3c2)c1,59%
4,COc1ccc(C2c3c(-c4ccc(F)cc4)n[nH]c3C(=O)N2c2ccccc2)cc1OC (stereo not drawn),124%
5,CC(C)c1ccc(NC(=O)CCNS(=O)(=O)c2ccc3c(c2)CCCC(=O)N3)cc1,77%
6,Cc1cccc(CSc2ncc(Cl)c(C(=O)Nc3nc4ccc(F)cc4s3)n2)c1,33% (active)
7,O=C(NCc1ccc(Cl)cc1)c1ccc2c(c1)NC(=O)C(CS(=O)(=O)Cc1ccccc1Cl)N2 (stereo not drawn),94%
8,Cc1cc(C)c2nc(N(Cc3cccnc3)C(=O)CCOc3ccccc3)sc2c1,84%
9,CCOc1ccc(CNC(=O)Cc2ccc(NC(=O)N3CCSc4ncccc43)cc2)cc1,96%
10,CCCN(CCC)S(=O)(=O)c1ccc(C(=O)N2CCn3c4c(c5cc(C)ccc53)CCCC42)cc1 (stereo not drawn),58%
11,O=C(COc1ccc(Cl)cc1)Nc1nnc2n1CCS2,124%
12,COc1ccc(CNC(=O)c2ccc(-c3nc(CSc4ccc(C)cc4)c(C)o3)cc2)cc1OC,-1% (active)
13,Cc1ccc(Sc2c(C)nn(C(=O)COc3ccccc3)c2C)cc1,25% (active)
14,CCOc1ccc(NC(=O)CSc2ccc(-c3sc(-c4ccccc4)nc3C)nn2)cc1,15% (active)
15,O=C(NN=C1CCCCC1)c1n[nH]c2c1CCC2,97%
16,Cc1ccc2oc(C(=O)Nc3cccc(-c4nc5ccccc5s4)c3)c(C)c2c1,55%
17,CCOc1ccc(CC(=O)NCCc2csc(-c3ccc(C)cc3)n2)cc1,88%
18,Cc1nn(-c2ccccc2)c(-n2cccc2)c1C(=O)N1CCN(c2ccccc2)CC1,83%
19,CCN(CCCNC(=O)c1c(C)oc2ncn(CC(C)C)c(=O)c12)Cc1ccccc1,83%
20,CCOc1ccc(-n2cc(-c3ccccc3)c3c(NC4CCCC4)ncnc32)cc1,104%
21,CCOc1cccc2c1N[C@@H](c1ccc(C(=O)O)cc1)[C@H]1CC=C[C@@H]21,68%
22,CCc1ccc(NC(=O)Cn2c(=O)n(CCCC(=O)NCCc3ccc(OC)c(OC)c3)c(=O)c3ccccc32)cc1,77%
23,O=C(NC1CCCC1)c1c[nH]c2ccc(S(=O)(=O)Nc3cccc(C(F)(F)F)c3)cc2c1=O,16% (active)
24,CCS(=O)(=O)N1CCc2cc(C(=O)NCc3ccc(Cl)cc3)ccc21,92%

row,Structure (SMILES),survival
1,CCc1ccc(NC(=O)Cn2ccn(-c3cccc(Cl)c3)c(=O)c2=O)cc1,61%
2,Cc1cccc(NC(=O)c2ccc(-n3cnc4cccnc43)cc2)c1C,82%
3,CCOc1ccc(C(=O)Nc2c(C(=O)c3ccc(OC)cc3)oc3ccccc23)cc1,79%
4,COc1cccc(OC)c1C(=O)Nc1cccc(-c2cn3ccsc3n2)c1,82%
5,Cc1ccccc1Nc1c(-c2ccc(Cl)s2)nc2cccc(C)n12,99%
6,Cc1cc(O)c2c(C)c(CC(=O)NCc3ccccc3Cl)c(=O)oc2c1,62%
7,CCOC(=O)c1cccc(NC(=O)C(CC(C)C)N2Cc3ccccc3C2=O)c1 (stereo not drawn),128%
8,Cc1cc(NC(=O)c2oc3c(c2C)-c2[nH]ncc2CC3)ccc1Br,3% (active)
9,CSc1ccc(CCNC(=O)Cn2ncc3c(=O)oc4ccc(C)cc4c32)cc1,89%
10,COc1cc2ccccc2cc1C(=O)Nc1ccc(Cl)c(-c2nc3ccccc3o2)c1,40% (active)
11,Cc1nc2c(C(=O)NCCc3ccccc3)c[nH]n2c(=O)c1Cc1ccccc1F,-13% (active)
12,O=C(NCc1ccccc1Cl)c1c2c(nc3ccccc13)C(=O)N(C1CCCCC1)C2,92%
13,COc1cc(C(=O)OCc2cc(=O)n3ccsc3n2)cc(OC)c1OC,-2% (active)
14,CCn1c(NN)nc2sc3c(c2c1=O)CC(C)(C)OC3,104%
15,CCOc1ccc2nc(NC(=O)c3nc(SC(C)C)ncc3Cl)sc2c1,41% (active)
16,CCCCN(C)c1nnc(NC(=O)Nc2cccc(C(C)=O)c2)s1,93%
17,CCCCn1cnc2cc(NCc3ccc(OCC)cc3)ccc21,11% (active)
18,CN(Cc1ccccc1)C(=O)c1cc(-c2cccc(Cl)c2)on1,-15% (active)
19,CCOC(=O)c1cc(S(=O)(=O)Nc2ccc(OC)c(Cl)c2)[nH]n1,-4% (active)
20,Cc1ccc(S(=O)(=O)Nc2cc3c(cc2Cl)n(C)c(=O)c(=O)n3C)cc1,83%
21,Fc1ccc(-n2ncc3c(NCCC4=CCCCC4)ncnc32)cc1,83%
22,CC(C)NC(=O)CSc1nc2ccccc2nc1N1CCCCC1,-26% (active)
23,CCOC(=O)CSc1nc(-c2ccc(OCC)cc2)cc(C(F)(F)F)c1C#N,67%
24,Cc1ccc(NC(=O)C(c2ccccc2)N2Cc3ccccc3C2=O)cc1Cl (stereo not drawn),75%

row,Structure (SMILES),survival
1,CC(=O)NC1(c2ccccc2)CCN(Cc2nnnn2C(C)(C)C)CC1,91%
2,COc1ccc(CNC(=O)c2cc3oc4ccccc4c3n2C)cc1OC,43% (active)
3,COCCCNC(=O)c1ccc2c(c1)NC(=O)C(C(C)C)N2 (stereo not drawn),57%
4,CCC(=O)Nc1nnc(S(=O)(=O)N2CCc3ccccc32)s1,76%
5,O=C(Cn1ncc2c3ccccc3n(Cc3ccc(F)cc3)c2c1=O)NC1CCCCCC1,80%
6,Cc1cc(S(=O)(=O)Nc2cc3c(cc2N2CCOCC2)n(C)c(=O)c(=O)n3C)ccc1F,72%
7,CCn1c(=O)c2cc(C(=O)N(C)c3cc(C)ccc3C)sc2c2ccccc21,105%
8,CCOC(=O)c1ccc(N2C(=O)c3n[nH]c(-c4ccco4)c3C2c2ccc(C(=O)OC)cc2)cc1 (stereo not drawn),89%
9,COc1ccc(-c2nc(S(=O)(=O)c3ccc(C)cc3)c(NCc3ccccc3)o2)cc1,67%
10,CCOc1ccc(NC(=O)C2CCCN(c3nn4cc(-c5ccc(OC)cc5)nc4s3)C2)cc1 (stereo not drawn),113%
11,CCc1cccc(C)c1NC(=O)Cn1nc(C)n2cccc2c1=O,92%
12,Cc1ccc(-n2c(=O)c3c4c(sc3n(CC(=O)c3ccc(Cl)cc3)c2=O)CCC4)cc1C,168%
13,O=C1c2ccccc2-c2nc3ccccc3c(=O)n21,106%
14,COc1ccc(N2CCN(C(=O)NCc3noc4ccccc34)CC2)cc1,42%
15,Cc1cccc(NC(=O)c2cc3c(=O)n(Cc4cccnc4)ccc3nc2C)c1,0% (active)
16,Cc1ccc(NC(=O)CN2C(=O)CCc3cc(S(=O)(=O)N4CCOCC4)ccc32)cc1N(C)C,93%
17,CC(C)(C)NC(=O)CN1CCC(n2nnc3cc(F)ccc32)CC1,93%
18,Cc1ccc(CNc2nccn(-c3cc(C)cc(C)c3)c2=O)cc1,95%
19,Cn1c(C(C(=O)NCC2CCCO2)N(Cc2ccc(F)cc2)C(=O)Cn2nnc3ccccc32)nc2ccccc21 (stereo not drawn),95%
20,Cc1ccc(C)c(CNC(=O)c2sc3ncnc(N(C)C4CCCCC4)c3c2C)c1,115%
21,Cc1nn(S(=O)(=O)c2ccccc2)c(C)c1S(=O)(=O)N1CCC(C)CC1,72%
